From ChEMBL document CHEMBL1157539, “Thousands of chemical starting points for antimalarial lead identification” (Nature, 2010)

test system: HepG2; assay: GSK_TCMDC: Percent inhibition of human HepG2 cell line. Test compounds present at 10uM.; format: functional

Structure (SMILES) | Inhibition [%]
CC1CN(c2ccc(NC(=O)c3cccs3)cc2)CCN1Cc1cccc(F)c1.O=C(O)C(F)(F)F (stereo not given) | 5
COc1ccccc1C1CC(c2ccccc2)=NN1C(=O)c1ccccc1 (stereo not given) | 13
CCN(CC)CCn1c(=N)n(CC(O)c2ccc(Cl)c(Cl)c2)c2ccccc21.Cl (stereo not given) | 35
CC(O)C1CCCCN1C(=O)c1cccc(-c2ccc(-c3nc4ccccc4[nH]3)s2)c1 (stereo not given) | 24
COc1cc(Cc2cnc(N)nc2N)cc(OCCCCCCN2C(=O)c3ccccc3C2=O)c1OC | 15
Cc1ccc(C(=O)NC2CCN(CCNC(=O)Nc3cc(C)nc4ccccc34)CC2)cc1 | 0
O=C(Nc1cccc(-c2ccc(-c3nc4cc(F)ccc4[nH]3)cc2)c1)c1ccoc1 | 39
COc1cc(Nc2nccn3c(-c4ccsc4)cnc23)cc(OC)c1OC | 26
CCCC(=O)NC(c1cccs1)c1cc(Cl)c2cccnc2c1O (stereo not given) | 51
Oc1ccc(-c2cncc(NCc3ccc(F)c(F)c3)c2)cc1 | 0
COc1ccc(C(=O)O)cc1OCc1ccccc1 | 0
Cc1c(F)cc(C(=O)NC2CC2)cc1-c1ccc2c(cnn2S(=O)(=O)c2ccc(Cl)s2)c1 | 24
C[C@H](NC(=O)c1c(CN2CCC(NC(=O)CC(C)(C)C)CC2)c(-c2cccs2)nc2ccccc12)C1CCCCC1 | 0
Cc1cc(-c2ccc3occ(CCN)c3c2)cnc1N | 0
CC(C)CCCC(C)(C)NC[C@@H](O)[C@H](Cc1ccccc1)NC(=O)c1cc(NC(C)C)cc(N2CCCCS2(=O)=O)c1.O=CO | 2
COc1ccc(Nc2c3ccc(Cl)cc3nc3ccc(OC)cc23)cc1.Cl | 14
Cc1ccc(-c2ccn(Cc3ccc(OCc4ccccc4)cc3)n2)cn1.Cc1ccc(-c2ccnn2Cc2ccc(OCc3ccccc3)cc2)cn1 | 1
Cc1sc2cc(Cl)cc(Cl)c2c1S(=O)(=O)Nc1ccc2nccc(N3CCNCC3)c2c1.Cl | 24
Fc1ccc2[nH]c(-c3cccc(-c4cccc(CN5CCN(c6ccncc6)CC5)c4)c3)nc2c1.O=C(O)C(F)(F)F | 71
COc1ccc(Cc2c(C)nc3nc(N)nc(N)c3c2C)cc1OC.Cl | 66

Structure (SMILES) | Inhibition [%]
O=C(Cn1c(CCc2cccc(F)c2F)cc(=O)c2ccccc21)N(Cc1ccc(-c2ccc(C(F)(F)F)cc2)cc1)C1CCN(CCO)CC1.O=C(O)C(O)C(O)C(=O)O | 82
Cc1cc(OCCCN2CCCCC2)ccc1NC(=O)COc1ccc(Cl)cc1C(=O)c1cc(C#N)cc(C(F)(F)F)c1 | 23
Cc1cccc(Nc2nc3nonc3nc2Nc2cccc(Cl)c2Cl)c1C | 88
CNC(=O)/C=C/c1cc(NC(=O)Nc2cc(C)nc3c(F)cccc23)ccc1OC | 0
COCCOc1ccc(C(F)(F)F)cc1NC(=O)Cc1c(F)cccc1Cl | 18
Cc1cccc2nc(-c3cccc(-c4cccc(CNCc5cnn(-c6ccccc6)n5)c4)c3)[nH]c12.O=C(O)C(F)(F)F | 12
CCCCCCCCN1CCCN(C(=O)c2cccc(NC(=O)Nc3ccc4ccccc4c3)c2)CC1.O=C(O)C(F)(F)F | 39
COc1ccc(CNCc2ccsc2)cc1-c1ccc(OC)c(S(=O)(=O)NCCN2CCCC2)c1.O=C(O)C(F)(F)F | 18
COc1ccc(Cl)cc1N1CCN(CCCNC(=O)c2ccc(-c3nc4cc(Cl)c(F)cc4[nH]3)cc2)CC1 | 3
Cc1ccc(C(=O)Nc2ccc(C)c(OC3CCN(CCC(C)C)C3)c2)cc1.O=C(O)C(F)(F)F (stereo not given) | 6
COc1cc(-c2cc3cc(Cl)c(Cl)cc3[nH]2)ccc1C(=O)NC1CCN(Cc2ccccc2)CC1.O=C(O)C(F)(F)F | 12
CC(=O)Oc1c(C(=O)C2CCC(C(C)(C)C)CC2)c(OC(C)=O)c2ccccc2c1OC(C)=O (stereo not given) | 9
CCC[C@@H]([C@@H](CC(C)C)C(=O)N[C@H](C(=O)Nc1nccs1)C(C)(C)SCCNC(=O)OCC)N(O)C=O | 0
COc1ccc2nccc([C@@H](O)CN3CCC(NCc4cnc5c(c4)NC(=O)CS5)CC3)c2c1.O=C(O)C(=O)O | 0
CCCC(=O)Nc1ccc(OCCCN(Cc2ccccc2C(F)(F)F)c2ccc(C#N)c(C(F)(F)F)c2)cc1 | 0
CCN(CC)C(=S)N/N=C1/C(=O)Nc2c(C)cccc21 | 28
COc1ccc2nccc([C@@H](O)CN3CCC(NCc4nc5c(cc4Cl)OCC(=O)N5)C(F)C3)c2c1.Cl (stereo not given in full) | 4
Cl.c1ccc2c(NCCCCCCNc3ccnc4ccccc34)ccnc2c1 | 43
CCOC(=O)c1ccc(N2CCN(CCCNC(=O)/C(=C/C=C/c3cc4cc(Cl)c(Cl)cc4[nH]3)OC)CC2)cc1 | 39
CN(C)CCNC(=O)[C@H](CC1CCCCC1)NC(=O)c1ccc(O)c(-c2ccc(Cl)c(Cl)c2)c1 | 0
